Our source for the composite z-score and composite Z-score values is PubChem BioAssay.

One test deals with Albumin (Bos taurus) (UniProt P02769). Put plainly: bovine serum albumin binders on microarray, profiling panel, artefact control for SMM control protein annotation, biochemical, small-molecule microarray, Alexa647 label, 635/667 nm fluorescence (AID 1118).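 Also: score merges 667 nm emission intensity and signal-to-noise per printed compound spot.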 To be noted: BSA-A647 binding, fluorescence 635 nm, higher = more signal.
Test [1] is described as follows: small-molecule microarray binders of probe aXIP, primary screen, biochemical, NeuroSMM set, 635/667 nm fluorescence (AID 1119).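 Also: probe is the protein aXip251-270 applied at 1 µg/mL to compound-printed slides; binding of probe to printed compounds measured as 667 nm fluorescence plus signal to noise.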 To be noted: higher = more signal, called active from +8 up or from −8 down.
Test [2] is described as follows: small-molecule binders of probe aNOTCH3, primary screen, biochemical, small-molecule microarray, 635/667 nm fluorescence (AID 1120).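 Also: probe is a biotin-tagged antibody raised against NOTCH3 rather than NOTCH3 protein; score merges spot fluorescence near 667 nm with spot signal to noise.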 The following applies: higher = more signal.
Test [3] can be described thus: small-molecule binders of probe aNOTCH2, primary screen, biochemical, small-molecule microarray, 635/667 nm fluorescence (AID 1121).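 Also: score merges feature fluorescence read at 667 nm with its signal to noise.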 The following applies: higher = more signal.
The target of test [4] is Carbonic anhydrase 2 (Homo sapiens) (UniProt P00918). Put plainly: CAII small-molecule binders, profiling panel, biochemical, small-molecule microarray, Alexa647-labelled CAII (AID 1122). To be noted: CAII-A647 binding fluorescence, higher = more signal.
Test [5] is described as follows: COS7 lysate on small-molecule microarray, probe aHis, 635 nm (AID 1123).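 Also: z-score combines 667nm fluorescence intensity with signal-to-noise per printed compound spot.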 The following applies: COS7 cell lysate, fluorescence, higher = more signal.
A short description of test [6]: compound binding in COS7 lysate, probe aLAP1, primary screen, cell lysate, small-molecule microarray (AID 1124).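 Also: lysate comes from COS7 cells expressing LAP1 and is applied at 0.3 µg/mL; score merges spot fluorescence near 667 nm with signal-to-noise over triplicate slides.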 To be noted: probe aLAP1, fluorescence, higher = more signal.
In the next test the test system is Sam68 (KHDRBS1). Put plainly: Sam68 small-molecule binders, primary screen, biochemical, small-molecule microarray, 635 nm fluorescence (AID 1125).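 Also: score merges 667 nm channel intensity with signal to noise over triplicate slides.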 To be noted: small-molecule microarray binding, higher = more signal.
Test [7] has as its system Chordin-like protein 2 (CHRDL2). Description: CHRDL2 small-molecule binders, primary screen, biochemical, small-molecule microarray, 635 nm fluorescence (AID 1126).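 Also: printed compound slides probed with Chrdl2 protein at 4 µg/mL for 1 h at 4 C; score merges 667 nm emission intensity with signal to noise over three replicate slides.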 To be noted: small-molecule microarray binding, fluorescence 635 nm; higher = more signal.
The target of test [8] is Concanavalin-A (Canavalia ensiformis) (UniProt P02866). Put plainly: ConA small-molecule binders, primary screen, artefact control for SMM control protein annotation, biochemical, small-molecule microarray, Alexa647 label, 635 nm (AID 1127).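 Also: z combines 667 nm emission intensity with signal-to-noise across three replicate slides.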 The following applies: ConA-A647 binding fluorescence, higher = more signal.

The source made the active and inactive calls.

Concanavalin-A (Canavalia ensiformis), sequence (P02866 whole entry, looked up): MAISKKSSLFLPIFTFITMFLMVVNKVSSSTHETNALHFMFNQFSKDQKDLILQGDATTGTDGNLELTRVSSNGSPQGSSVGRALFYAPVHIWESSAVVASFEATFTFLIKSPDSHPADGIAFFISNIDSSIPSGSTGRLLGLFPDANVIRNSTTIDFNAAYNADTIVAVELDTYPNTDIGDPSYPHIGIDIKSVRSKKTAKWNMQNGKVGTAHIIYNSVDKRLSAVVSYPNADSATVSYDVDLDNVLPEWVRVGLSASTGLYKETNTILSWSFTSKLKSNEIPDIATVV
Albumin (Bos taurus), sequence (P02769 whole entry, looked up): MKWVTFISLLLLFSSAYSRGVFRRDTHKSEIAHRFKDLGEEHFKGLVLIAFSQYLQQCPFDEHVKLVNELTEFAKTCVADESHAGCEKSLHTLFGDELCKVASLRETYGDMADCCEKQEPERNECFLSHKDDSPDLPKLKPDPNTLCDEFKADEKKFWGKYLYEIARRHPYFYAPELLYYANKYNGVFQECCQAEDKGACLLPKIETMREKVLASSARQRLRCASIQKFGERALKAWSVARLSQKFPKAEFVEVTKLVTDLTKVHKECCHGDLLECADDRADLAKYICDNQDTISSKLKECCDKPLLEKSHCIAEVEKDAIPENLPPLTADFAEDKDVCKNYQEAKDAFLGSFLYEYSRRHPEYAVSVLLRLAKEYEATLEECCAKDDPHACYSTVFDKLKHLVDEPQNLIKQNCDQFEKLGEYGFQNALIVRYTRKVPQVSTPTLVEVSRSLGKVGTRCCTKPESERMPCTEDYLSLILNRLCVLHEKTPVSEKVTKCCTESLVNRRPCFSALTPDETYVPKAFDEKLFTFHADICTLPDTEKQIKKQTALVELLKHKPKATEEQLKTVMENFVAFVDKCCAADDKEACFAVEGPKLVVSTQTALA

Turning to `COC(=O)C(CC#Cc1ccc2c(c1)[C@]1(C(=O)N2)[C@H](C(=O)NC[C@H](O)c2ccccc2)[C@H]2C(=O)O[C@H](c3ccccc3)[C@H](c3ccccc3)N2[C@@H]1c1ccc(O)cc1)C(=O)OC`, the composite z-score was 0.41 with Albumin (Bos taurus); -0.0932 in test [2]; -0.126 in test [3]; 0.683 in [4]; 0.84 in test [5]; -0.177 in test [6]. For the same compound, the results for the composite z-score (in the test on Sam68 (KHDRBS1); in [7]; in [8]) were -0.165, -0.275 and 0.188, respectively. For the same compound, in test [1], the composite Z-score was 1.05 (inactive).

Take `C=CC[C@H](OC(=O)Nc1ccc(SC)cc1)c1ccc(O)c(F)c1`: the composite z-score with Albumin (Bos taurus) is 0.333; in test [2], -0.246; in [3], -0.168; in test [4], 0.577; in [5], 0.596; in test [6], -0.172. Also, the composite z-score in the test with Sam68 (KHDRBS1) is -1.28; in test [7], -0.174; in test [8], -0.873. Moreover, the composite Z-score in [1] was 0.514 (inactive).

Regarding `C=CCN1C(=O)[C@]2(O[C@H](CCO)[C@@H]([Si](C)(C)c3ccc(OC)cc3)[C@@H]2C)c2cc(N3C(=O)c4ccccc4Oc4ccccc43)ccc21`, the composite z-score was 0.493 in the test with Albumin (Bos taurus); -0.0328 in [2]; -0.125 in [3]; 0.467 in test [4]; 0.506 in [5]; 0.199 in [6]. For the same compound, the composite z-score in the test on Sam68 (KHDRBS1) is 1.11; in test [7], -0.175; in [8] it was 0.91. The composite Z-score in test [1] was -0.0467 (inactive).

With `O=C1O[C@@H](c2ccccc2)[C@@H](c2ccccc2)N2[C@@H](c3ccc(OCCO)cc3)[C@]3(C(=O)Nc4ccc(C#CC5=CCCCC5)cc43)[C@@H](C(=O)Nc3nc4ccccc4s3)[C@H]12`, the composite z-score in the test with Albumin (Bos taurus) is -0.01; in test [2], 0.674; in test [3] it was -0.42; in test [4], 0.303; in test [5], 1.14; in test [6], -0.142. Besides, the values for the composite z-score (in the test with Sam68 (KHDRBS1); in test [7]; in [8]) were 1.28, 0.163 and 1.07, respectively. The composite Z-score in test [1] was 0.159 (inactive).

For the compound `Cc1ccc(S(=O)(=O)N2[C@@H](c3ccccc3)C(C(=O)O)=C[C@H]2C(C)(C)C)cc1`, the composite z-score with Albumin (Bos taurus) was 1; in test [2] it was 0.178; in test [3] it was 0.0458; in [4] it was 0.756; in test [5], 2.82; in [6] it was 0.827. The composite z-score in the test with Sam68 (KHDRBS1) is 1.3; in test [7] it was -0.301; in test [8], 1.17. Besides, in test [1], the composite Z-score was 0.882 (inactive).

For `COc1ccc(CCNC(=O)[C@@H]2c3ccccc3C(=O)N(Cc3cc(F)cc(C(F)(F)F)c3)[C@H]2c2ccc(CO)cc2)cc1`, the composite z-score with Albumin (Bos taurus) was -0.0885; in test [2], 0.249; in test [3], 0.207; in test [4] it was 0.753; in [5], 2.1; in test [6] it was 1.51. Moreover, the composite z-score turned out to be 1.03 with Sam68 (KHDRBS1), 0.0818 in test [7] and 0.198 in test [8]. Moreover, in test [1], the composite Z-score was -0.795 (inactive).

As to `O=C1OC[C@@H](c2ccccc2)n2cc(/C=C/c3ccccc3)cc21`, the composite z-score is -0.456 with Albumin (Bos taurus); -0.189 in test [2]; -0.149 in [3]; 0.43 in test [4]; 0.163 in test [5]; -0.475 in test [6]. The composite z-score is -1.14 with Sam68 (KHDRBS1), -0.701 in [7] and 0.51 in test [8]. For the same compound, the composite Z-score in [1] was 0.597 (inactive).

With `O=C1C2C=CC(C(O)C3CC=CCC3)N(Nc3ccc([N+](=O)[O-])cc3)C2C(=O)N1c1ccccc1` (stereo not given), the composite z-score with Albumin (Bos taurus) was found to be 0.82; in test [2], 0.749; in test [3] it was 0.326; in test [4] it was 0.693; in [5], 2.5; in test [6] it was 1.21. In addition, the values for the composite z-score (in the test on Sam68 (KHDRBS1); in test [7]; in test [8]) were 1.33, 0.729 and 1.07, respectively. Further, the composite Z-score in [1] was 0.626 (inactive).

Take `C=CC[C@]12N=C(c3ccc(OCCCO)cc3)O[C@H]1c1ccccc1N(CCC)C2=O`: the composite z-score was -0.0791 with Albumin (Bos taurus); 0.467 in test [2]; 0.14 in test [3]; 0.705 in test [4]; 2.85 in test [5]; 0.674 in test [6]. For the same compound, the composite z-score in the test with Sam68 (KHDRBS1) is 1.29; in test [7] it was 1.2; in [8], 1.09. Further, the composite Z-score in [1] is 1.91 (inactive).

As for `CC(C)C[C@@H]1NC(=O)[C@@H]2C[C@H](C(=O)NCCCCCNC(=O)CS)[C@H](c3ccc(O)cc3)N2C1=O`, the composite z-score in the test with Albumin (Bos taurus) was -0.0368; in test [2], -0.101; in test [3], -0.104; in [4], 0.36; in test [5], 2.1; in [6], -0.646. Further, the composite z-score with Sam68 (KHDRBS1) is 0.92; in test [7], 0.652; in test [8] it was 0.374. Moreover, the composite Z-score in test [1] is -0.442 (inactive).

Take `CC(C)C(=C=CC[C@H](O)c1cccc(OCCO)c1)C[C@H](O)c1ccccn1`: the composite z-score with Albumin (Bos taurus) was 0.481; in test [2] it was -0.0647; in test [3], -0.146; in test [4] it was 0.811; in [5], 0.48; in [6], 0.182. Further, the composite z-score is 0.353 in the test on Sam68 (KHDRBS1), -0.0719 in test [7] and 0.13 in test [8]. Further, the composite Z-score in [1] was -0.128 (inactive).

With `CN1C2C=C(c3ccc(CO)cc3)C(C3C(=O)N(C(N)=O)C(=O)C32)C1C1CC1` (stereo not given), the composite z-score with Albumin (Bos taurus) was -0.43; in test [2] it was -0.206; in [3], -0.146; in test [4], -0.117; in test [5] it was 0.151; in [6] it was -0.262. For the same compound, the composite z-score in the test with Sam68 (KHDRBS1) is 0.267; in [7], -0.0733; in test [8], 0.688. Moreover, the composite Z-score in test [1] is -0.378 (inactive).

On to `CCCCC(=C=CC[C@H](O)c1cccc(OCCO)c1)C[C@H](O)c1cc(Cl)cc(Cl)c1O`, for which the composite z-score with Albumin (Bos taurus) was 0.436; in test [2] it was -0.0288; in test [3] it was -0.143; in test [4] it was 0.465; in test [5], 0.686; in [6], -0.151. Also, the figures for the composite z-score (in the test on Sam68 (KHDRBS1); in test [7]; in [8]) were 1.03, 0.0963 and 1.04, respectively. Also, the composite Z-score in [1] was 0.41 (inactive).

As for `CO[C@H]1O[C@H](CO)[C@@H](OC(=O)Nc2ccccc2)[C@@H]2OC(=O)[C@@H](Cc3ccccc3)C/C=C/C[C@H](Cc3ccccc3)C(=O)O[C@@H]12`, the composite z-score with Albumin (Bos taurus) is 0.0558; in [2], 0.106; in [3] it was -0.0486; in test [4] it was 0.315; in test [5], 0.923; in test [6], 0.79. Moreover, the composite z-score with Sam68 (KHDRBS1) is 0.296; in [7], -0.0529; in test [8] it was -0.216. In [1], the composite Z-score is 0.547 (inactive).

Consider `C=C(CCCC)/C(=C/C[C@@H](OC(C)=O)c1cccc(OCCO)c1)c1cc(C(=O)OC)ccc1OC`, for which the composite z-score with Albumin (Bos taurus) was 0.119; in test [2] it was -0.0131; in [3], -0.168; in test [4] it was 0.561; in test [5], -0.22; in test [6] it was -0.247. Moreover, the composite z-score in the test on Sam68 (KHDRBS1) was 0.71; in test [7], -0.0137; in [8], -0.656. For the same compound, the composite Z-score in test [1] was 0.303 (inactive).
